The test system of experiment [1] is PRMT1 (protein arginine N-methyltransferase 1). In words: PRMT1 binders on small-molecule microarrays, primary screen, biochemical, small-molecule microarray, 635 nm fluorescence (AID 1088).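 Also: binding of Prmt1 protein to compounds spotted on small-molecule microarray slides.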 The following applies: small-molecule microarray binding, higher = more signal.
Experiment [2] can be described thus: yeast growth modulation, basal conditions, primary screen, YJM789 clinical isolate, OD600, 24 h (AID 1089).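 Also: growth of clinical yeast isolate S. cerevisiae YJM 789 seeded 1000 cells per well; test concentration not given here.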 The following applies: S. cerevisiae YJM789 growth, higher = more signal, called active from +8 up or from −8 down.
Experiment [3] is described as follows: fission yeast growth modulation, primary screen, strain 972, OD600, 24 h, no modulator (AID 1090).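 Also: basal condition with compound alone and no growth modifier present; test concentration not given here.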 Particulars: S. pombe 972 growth, higher = more signal, called active from +8 up or from −8 down.
The nature of experiment [4]: S. cerevisiae growth modulation with rapamycin, primary screen, strain BY4716, OD600, 96 h (AID 1091). Also: test concentration not given here. The following applies: higher = more signal, called active from +8 up or from −8 down.
Experiment [5] addresses Torsin-1A-interacting protein 2 (Homo sapiens) (UniProt Q8NFQ8). The experiment in a line: LULL1 binders on small-molecule microarray, primary screen, cell lysate, human LULL1 lysate, 635/667 nm fluorescence (AID 1092).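 Also: probe is lysate of COS7 cells overexpressing human LULL1; score merges per-feature 667 nm fluorescence with signal-to-noise.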 Particulars: hLULL1 lysate binding, 635 nm fluorescence, higher = more signal.
Experiment [6] can be described thus: E. coli growth modulation, two-sided OD650, primary screen, E. coli filamentation project, strain DRC41, 24 h (AID 1093).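 Also: MC1000 strain lacking acrAB efflux and sulA so SOS filamentation is blocked; test concentration not given here.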 The following applies: OD650, 24 h, higher = more signal, called active from +8 up or from −8 down.
The nature of experiment [7]: small-molecule microarray binders of probe aLefty2, primary screen, biochemical, biotinylated probe, 635/667 nm fluorescence (AID 1094).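 Also: score merges spot fluorescence near 667 nm with spot signal-to-noise ratio.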 The following applies: higher = more signal.
Experiment [8] concerns Noggin (protein binding on small-molecule microarray). In words: Noggin binders on small-molecule microarray, primary screen, biochemical, 635/667 nm fluorescence (AID 1095).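 Also: score merges 667 nm feature fluorescence with signal to noise over triplicate slides.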 Particulars: 635 nm fluorescence, higher = more signal.
Experiment [9] concerns the target Neurogenic locus notch homolog protein 3 (Homo sapiens) (UniProt Q9UM47). In words: NOTCH3 binders on small-molecule microarray, primary screen, biochemical, 635/667 nm fluorescence (AID 1096). The following applies: NOTCH3 binding, 635 nm fluorescence, higher = more signal.
A short description of experiment [10]: small-molecule microarray binders of probe aEGFR, primary screen, biochemical, biotinylated probe, 635/667 nm fluorescence (AID 1097).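 Also: probe is a biotinylated anti-EGFR antibody binding compounds printed on slides; score combines fluorescence near 667 nm and signal to noise of each spot.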 Particulars: higher = more signal.

The source made the active and inactive calls.

Chain of Torsin-1A-interacting protein 2 (Homo sapiens) (Q8NFQ8 whole entry, looked up): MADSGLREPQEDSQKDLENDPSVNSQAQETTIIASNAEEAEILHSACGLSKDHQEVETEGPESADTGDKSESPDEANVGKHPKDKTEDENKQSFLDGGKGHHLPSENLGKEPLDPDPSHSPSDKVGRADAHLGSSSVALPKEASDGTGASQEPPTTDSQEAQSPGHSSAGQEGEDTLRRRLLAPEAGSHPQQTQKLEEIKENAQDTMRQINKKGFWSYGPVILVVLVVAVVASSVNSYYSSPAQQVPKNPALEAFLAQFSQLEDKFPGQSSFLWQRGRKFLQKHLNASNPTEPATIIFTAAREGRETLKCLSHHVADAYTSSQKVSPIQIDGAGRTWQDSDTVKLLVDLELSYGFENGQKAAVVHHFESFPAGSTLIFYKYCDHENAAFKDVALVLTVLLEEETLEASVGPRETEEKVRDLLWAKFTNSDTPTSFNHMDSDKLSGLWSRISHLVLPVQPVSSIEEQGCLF
Chain of Neurogenic locus notch homolog protein 3 (Homo sapiens) (Q9UM47 whole entry, looked up): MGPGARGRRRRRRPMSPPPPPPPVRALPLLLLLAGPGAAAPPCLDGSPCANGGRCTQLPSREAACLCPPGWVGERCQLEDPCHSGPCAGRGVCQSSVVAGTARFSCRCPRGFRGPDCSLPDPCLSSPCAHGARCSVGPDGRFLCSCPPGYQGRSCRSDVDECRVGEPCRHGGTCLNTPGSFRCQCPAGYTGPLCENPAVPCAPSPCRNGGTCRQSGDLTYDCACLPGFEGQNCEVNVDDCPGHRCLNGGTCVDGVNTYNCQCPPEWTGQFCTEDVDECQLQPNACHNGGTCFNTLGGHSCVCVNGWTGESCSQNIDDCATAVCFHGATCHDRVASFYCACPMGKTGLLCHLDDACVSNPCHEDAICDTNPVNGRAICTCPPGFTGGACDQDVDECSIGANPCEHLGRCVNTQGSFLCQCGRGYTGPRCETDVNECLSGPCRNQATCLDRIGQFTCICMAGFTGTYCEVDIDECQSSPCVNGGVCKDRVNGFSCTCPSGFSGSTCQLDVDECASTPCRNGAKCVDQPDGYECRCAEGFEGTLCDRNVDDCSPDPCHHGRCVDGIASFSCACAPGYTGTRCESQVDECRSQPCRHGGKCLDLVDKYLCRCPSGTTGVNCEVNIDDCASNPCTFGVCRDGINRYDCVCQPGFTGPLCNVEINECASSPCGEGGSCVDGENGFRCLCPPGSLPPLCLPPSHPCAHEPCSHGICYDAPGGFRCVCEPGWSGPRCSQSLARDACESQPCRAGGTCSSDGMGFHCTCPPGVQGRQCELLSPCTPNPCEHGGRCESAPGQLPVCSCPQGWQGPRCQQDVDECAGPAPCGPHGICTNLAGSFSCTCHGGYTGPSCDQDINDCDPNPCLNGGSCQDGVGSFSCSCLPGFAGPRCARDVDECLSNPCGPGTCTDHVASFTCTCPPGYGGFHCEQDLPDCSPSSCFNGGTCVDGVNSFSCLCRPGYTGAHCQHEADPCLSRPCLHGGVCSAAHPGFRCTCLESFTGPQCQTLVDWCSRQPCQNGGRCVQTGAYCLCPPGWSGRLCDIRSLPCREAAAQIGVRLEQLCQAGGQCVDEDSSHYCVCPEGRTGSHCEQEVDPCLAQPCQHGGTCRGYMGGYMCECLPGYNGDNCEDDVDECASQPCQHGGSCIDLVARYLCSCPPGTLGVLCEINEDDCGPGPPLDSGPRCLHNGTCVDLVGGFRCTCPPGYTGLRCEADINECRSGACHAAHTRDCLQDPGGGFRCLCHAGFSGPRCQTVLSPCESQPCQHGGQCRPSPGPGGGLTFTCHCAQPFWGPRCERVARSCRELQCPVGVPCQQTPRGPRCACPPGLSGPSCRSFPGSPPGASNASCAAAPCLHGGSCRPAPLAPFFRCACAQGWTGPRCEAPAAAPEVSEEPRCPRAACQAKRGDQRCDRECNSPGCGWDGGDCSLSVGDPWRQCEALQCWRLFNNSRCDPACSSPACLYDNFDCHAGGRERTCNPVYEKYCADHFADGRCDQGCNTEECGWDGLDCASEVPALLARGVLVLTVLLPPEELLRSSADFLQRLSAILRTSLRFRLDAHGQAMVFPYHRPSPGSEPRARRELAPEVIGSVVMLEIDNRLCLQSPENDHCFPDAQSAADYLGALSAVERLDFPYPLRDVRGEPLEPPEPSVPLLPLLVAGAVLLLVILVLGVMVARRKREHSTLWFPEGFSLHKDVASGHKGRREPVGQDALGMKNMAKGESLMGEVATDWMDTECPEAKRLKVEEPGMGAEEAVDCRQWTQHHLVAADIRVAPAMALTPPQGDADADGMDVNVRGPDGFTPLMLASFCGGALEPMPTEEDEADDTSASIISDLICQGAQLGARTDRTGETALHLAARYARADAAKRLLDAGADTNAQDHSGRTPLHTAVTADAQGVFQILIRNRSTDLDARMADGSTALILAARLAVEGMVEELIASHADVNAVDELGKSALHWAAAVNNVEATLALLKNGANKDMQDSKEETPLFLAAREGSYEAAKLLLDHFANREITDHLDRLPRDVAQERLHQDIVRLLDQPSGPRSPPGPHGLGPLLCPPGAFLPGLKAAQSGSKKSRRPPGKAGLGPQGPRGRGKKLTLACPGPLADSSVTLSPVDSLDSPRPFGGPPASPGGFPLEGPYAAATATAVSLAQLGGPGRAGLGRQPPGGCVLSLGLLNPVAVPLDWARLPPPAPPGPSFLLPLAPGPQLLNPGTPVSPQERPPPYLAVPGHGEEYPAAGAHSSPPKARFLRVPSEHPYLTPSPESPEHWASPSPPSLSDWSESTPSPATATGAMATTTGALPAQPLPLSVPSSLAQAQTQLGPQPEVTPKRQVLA

For `C=C(CCCC)C(=O)CC[C@H](OC(C)=O)c1cccc(OCCO)c1`, the composite z-score in experiment [1] was 0.554; in [5] it was -0.348; in experiment [7], -0.215; in experiment [8] it was -0.848; in experiment [9], -0.216; in experiment [10], -0.363. For the same molecule, the z-score was 0.292 (inactive) in experiment [2], -1.84 (inactive) in [3], -0.303 (inactive) in experiment [4] and 0.787 (inactive) in [6].

As for `COC(=O)[C@@]1(Cc2ccc(F)cc2)[C@H]2c3cc(C(=O)N(C)C)n(Cc4ccc(S(C)(=O)=O)cc4)c3C[C@H]2CN1C(=O)c1ccccc1`, the composite z-score in experiment [1] is -0.213; in [5], 2.23; in [7], 0.124; in experiment [8], -0.139; in experiment [9], 0.49; in experiment [10], -0.0045. Further, the z-score in [2] was 0.304 (inactive); in [3] it was 1.21 (inactive); in [4], 0.147 (inactive); in experiment [6], 0.321 (inactive).

Take `COC(=O)[C@@]1(Cc2ccc(F)cc2)[C@H]2c3cc(C(=O)N4CCCC4)n(Cc4ccc(C)o4)c3C[C@H]2CN1C(=O)c1ccccc1`: the composite z-score in experiment [1] stood at 0.812; in experiment [5], 2.88; in [7], 0.381; in experiment [8], 1.2; in [9] it was 0.556; in experiment [10], 0.277. Moreover, the z-score is -0.849 (inactive) in experiment [2], -0.0545 (inactive) in experiment [3], 0.0836 (inactive) in experiment [4] and -0.673 (inactive) in experiment [6].

Take `[N-]=[N+]=NCc1ccccc1C[C@]1(C(=O)NCC(O)CO)N=C(c2ccc(OCCCO)cc2)O[C@H]1c1ccccc1` (stereo not given in full): the composite z-score in [1] was -0.434; in experiment [5], 2.62; in experiment [7], 0.38; in [8], -0.918; in experiment [9], -1.29; in [10], -0.0758. The z-score was -0.0234 (inactive) in experiment [2], 0.559 (inactive) in [3], -1.04 (inactive) in experiment [4] and 0.478 (inactive) in experiment [6].

Consider `COC(=O)[C@@]1(Cc2ccc(OC)cc2)[C@H]2c3cc(C(=O)N4CCCC4)n(Cc4ccccc4)c3C[C@H]2CN1C(=O)c1ccccc1`, for which the composite z-score in [1] was 0.678; in [5] it was 3.37; in experiment [7], 1.62; in [8], -0.242; in [9], 1.05; in experiment [10], 1.25. Moreover, the z-score in [2] was -0.183 (inactive); in experiment [3], 0.657 (inactive); in experiment [4], 1.12 (inactive); in [6], -0.801 (inactive).

For `COC(=O)[C@@]1(Cc2ccccc2)[C@H]2c3cc(C(=O)N4CCCC4)n(Cc4cccc5ccccc45)c3C[C@H]2CN1C(=O)c1ccccc1`, the composite z-score in experiment [1] is -1.59; in experiment [5] it was 2.54; in [7], 1.29; in experiment [8], -0.685; in [9] it was 0.943; in [10] it was 0.891. The z-score in [2] was 0.506 (inactive); in experiment [3], 1.56 (inactive); in experiment [4], 1.43 (inactive); in experiment [6], -0.395 (inactive).

On to `CC[C@@H]1C=C(C(=O)O)[C@H](c2ccco2)N1S(=O)(=O)c1ccc(C)cc1`, for which the composite z-score is 0.475 in [1]; 0.0172 in experiment [5]; -0.0644 in [7]; 0.237 in experiment [8]; -0.14 in [9]; -0.171 in experiment [10]. Also, the z-score in [2] was 0.316 (inactive); in [3] it was 0.535 (inactive); in experiment [4], -0.407 (inactive); in experiment [6], 0.0597 (inactive).

On to `O=C1O[C@@H](c2ccccc2)[C@@H](c2ccccc2)N2[C@@H](c3ccccc3OCCO)[C@]3(C(=O)Nc4ccc(C#CC5=CCCCC5)cc43)[C@@H](C(=O)Nc3nc4ccccc4s3)[C@H]12`, for which the composite z-score in experiment [1] was determined as 1.56; in experiment [5] it was 2.4; in [7], 0.123; in [8] it was 0.82; in experiment [9] it was 0.993; in experiment [10] it was 0.0224. In addition, the z-score in [2] was 1.37 (inactive); in experiment [3], 1.8 (inactive); in experiment [4] it was 2.58 (inactive); in experiment [6], 0.901 (inactive).

On to `[N-]=[N+]=Nc1ccccc1C[C@]1(C(=O)NCC(O)CO)N=C(c2ccc(OCCCO)cc2)O[C@H]1c1ccccc1N=[N+]=[N-]` (stereo not given in full), for which the composite z-score is -0.918 in experiment [1]; 2.98 in experiment [5]; 0.334 in experiment [7]; -0.609 in experiment [8]; 0.203 in experiment [9]; 0.383 in experiment [10]. Also, the z-score is 0.637 (inactive) in experiment [2], -0.824 (inactive) in [3], 0.0558 (inactive) in experiment [4] and 0.774 (inactive) in experiment [6].

Turning to `[N-]=[N+]=Nc1ccccc1C[C@@]1(C(=O)NCCN2CCOCC2)N=C(c2ccc(OCCCO)cc2)O[C@@H]1c1ccccc1`, the composite z-score in experiment [1] is 1.55; in experiment [5], 3.27; in [7] it was -0.0673; in [8] it was 0.748; in [9] it was 1.08; in experiment [10], 0.0371. For the same molecule, the z-score in experiment [2] was -2.58 (inactive); in experiment [3], -4.77 (inactive); in [4] it was -1.77 (inactive); in experiment [6], 1.26 (inactive).

On to `CCOC(=O)C[C@H]1[C@H](OC(=O)Cc2ccc3c(c2)OCO3)[C@@H](NC(=O)c2ccc3ccccc3c2)c2cc(OCCCO)ccc2N1C(=O)c1ccccc1`, for which the composite z-score in experiment [1] was 0.745; in experiment [5], 1.69; in experiment [7], -0.0961; in [8] it was 0.329; in experiment [9], 0.742; in [10], -0.0225. The z-score in experiment [2] was -0.0607 (inactive); in experiment [3], 0.175 (inactive); in experiment [4], 0.954 (inactive); in [6], 1.35 (inactive).

Turning to `CCCCC(=C=CC[C@@H](O)c1ccccc1OCCO)CCO`, the composite z-score in experiment [1] was -0.144; in experiment [5], 1.06; in experiment [7] it was -0.192; in experiment [8], 0.201; in [9], -0.0525; in experiment [10] it was -0.199. Also, the z-score in experiment [2] is 0.598 (inactive); in experiment [3], -0.424 (inactive); in experiment [4], -0.374 (inactive); in experiment [6], 0.205 (inactive).

With `[N-]=[N+]=NCc1ccccc1C[C@@]1(C(=O)NCC(O)CO)N=C(c2ccc(OCCCO)cc2)O[C@@H]1c1ccccc1N=[N+]=[N-]` (stereo not given in full), the composite z-score in experiment [1] is 1.53; in experiment [5], 3.53; in experiment [7], 0.36; in experiment [8] it was 0.633; in experiment [9], 0.618; in [10] it was 0.118. Also, the z-score in [2] was -1.01 (inactive); in experiment [3] it was -0.348 (inactive); in experiment [4], 1.99 (inactive); in experiment [6], 1.73 (inactive).

In the case of `CN1C(=O)C2C=CC(C(O)c3ccc(-c4ccccc4)s3)N(N(c3ccccc3)c3ccccc3)C2C1=O` (stereo not given), the composite z-score was 0.668 in experiment [1]; 1.93 in [5]; 0.164 in experiment [7]; -0.132 in [8]; 1.12 in [9]; -0.0003 in [10]. Also, the z-score in experiment [2] is 0.187 (inactive); in [3], 0.947 (inactive); in [4], 1.33 (inactive); in [6], -0.422 (inactive).

These data come from PubChem BioAssay.
